Experimental data as given in article PMC7862700, “An all-to-all approach to the identification of sequence-specific readers for epigenetic DNA modifications on cytosine”.

Tests used:
Experiment in all cases: DAPPL (digital affinity profiling via proximity ligation, sequencing); 10 mM Tris-HCl pH 7.5, 50 mM NaCl, 1 mM DTT, 4% glycerol, room temperature, 30 min; GST-TFs on glutathione beads, 16-mer random dsDNA library, 0.1% formaldehyde crosslink after washing; high values mean tight binding
FEV = biological target: T1, FEV (Homo sapiens, UniProt Q99581 1-238); conditions: protein: recombinant; tags: N-terminal GST; dsDNA, one strand shown
T1 sequence: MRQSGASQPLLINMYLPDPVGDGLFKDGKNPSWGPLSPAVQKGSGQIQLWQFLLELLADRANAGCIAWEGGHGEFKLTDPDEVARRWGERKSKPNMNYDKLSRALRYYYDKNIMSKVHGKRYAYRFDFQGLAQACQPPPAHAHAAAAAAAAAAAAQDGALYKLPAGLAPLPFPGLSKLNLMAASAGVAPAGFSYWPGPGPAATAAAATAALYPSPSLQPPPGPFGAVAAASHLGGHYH
In short: (§1)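 Human transcription factors were made in yeast as GST fusions, captured on glutathione beads and barcoded with DNA. With a tag-only sample included, the pool was incubated with 200 nmole of a random double-stranded 16-mer DNA library in Tris/NaCl/DTT/glycerol buffer at room temperature for 30 min, then crosslinked with 0.1% formaldehyde after washing, ligated by proximity, amplified and sequenced. For binding signal, each hexamer's read frequency for a factor is divided by its frequency for the tag-only sample.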

ETV5 = ETV5 (Homo sapiens, UniProt P41161 1-510); conditions: protein: recombinant; tags: N-terminal GST; dsDNA, one strand shown
Sequence of ETV5 (P41161 whole entry): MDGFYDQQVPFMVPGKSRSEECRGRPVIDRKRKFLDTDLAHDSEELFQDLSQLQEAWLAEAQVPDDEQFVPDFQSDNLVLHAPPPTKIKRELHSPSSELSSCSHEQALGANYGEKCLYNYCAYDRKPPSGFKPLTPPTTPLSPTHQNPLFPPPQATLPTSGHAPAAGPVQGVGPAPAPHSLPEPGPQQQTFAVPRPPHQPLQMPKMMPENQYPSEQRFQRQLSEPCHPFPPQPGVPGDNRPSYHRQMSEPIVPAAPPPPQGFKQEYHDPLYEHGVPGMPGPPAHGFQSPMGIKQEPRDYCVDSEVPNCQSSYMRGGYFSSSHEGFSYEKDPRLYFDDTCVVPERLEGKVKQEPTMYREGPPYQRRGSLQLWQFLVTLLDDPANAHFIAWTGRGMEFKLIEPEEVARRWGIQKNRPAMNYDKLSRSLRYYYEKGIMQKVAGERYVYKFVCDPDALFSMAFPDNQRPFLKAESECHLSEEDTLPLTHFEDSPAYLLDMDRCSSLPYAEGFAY
In short: as §1

HSF1 = HSF1 (Homo sapiens, UniProt Q00613 1-529); conditions: protein: recombinant; tags: N-terminal GST; chain copies: 3; dsDNA, one strand shown
Sequence of HSF1 (Q00613 whole entry): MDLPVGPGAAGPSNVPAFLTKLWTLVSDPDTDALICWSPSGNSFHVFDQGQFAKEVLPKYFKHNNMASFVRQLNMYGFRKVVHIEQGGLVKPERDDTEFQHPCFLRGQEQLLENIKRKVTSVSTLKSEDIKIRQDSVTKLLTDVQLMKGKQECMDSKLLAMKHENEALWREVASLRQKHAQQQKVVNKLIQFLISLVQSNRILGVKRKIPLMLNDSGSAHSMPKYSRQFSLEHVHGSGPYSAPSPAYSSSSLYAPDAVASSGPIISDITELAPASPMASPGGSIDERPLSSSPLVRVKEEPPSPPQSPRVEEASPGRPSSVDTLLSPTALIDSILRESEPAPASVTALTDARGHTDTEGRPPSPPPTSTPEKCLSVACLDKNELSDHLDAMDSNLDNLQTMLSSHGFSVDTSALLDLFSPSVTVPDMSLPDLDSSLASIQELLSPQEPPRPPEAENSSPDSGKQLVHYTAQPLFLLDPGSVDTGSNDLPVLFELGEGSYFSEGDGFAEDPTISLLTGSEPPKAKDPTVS
In short: as §1

SPIC = biological target: T2, SPIC (Homo sapiens, UniProt Q8N5J4 1-248); conditions: protein: recombinant; tags: N-terminal GST; dsDNA, one strand shown
T2 sequence: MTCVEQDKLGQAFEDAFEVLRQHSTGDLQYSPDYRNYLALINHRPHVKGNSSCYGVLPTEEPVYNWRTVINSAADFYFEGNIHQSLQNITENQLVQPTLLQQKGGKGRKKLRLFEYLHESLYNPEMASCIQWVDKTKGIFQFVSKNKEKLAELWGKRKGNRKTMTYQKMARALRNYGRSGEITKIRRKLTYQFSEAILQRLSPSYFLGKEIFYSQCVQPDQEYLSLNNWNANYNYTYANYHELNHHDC
In short: as §1

ELF4 = ELF4 (Homo sapiens, UniProt Q99607 1-663); conditions: protein: recombinant; tags: N-terminal GST; dsDNA, one strand shown
Sequence of ELF4 (Q99607 whole entry): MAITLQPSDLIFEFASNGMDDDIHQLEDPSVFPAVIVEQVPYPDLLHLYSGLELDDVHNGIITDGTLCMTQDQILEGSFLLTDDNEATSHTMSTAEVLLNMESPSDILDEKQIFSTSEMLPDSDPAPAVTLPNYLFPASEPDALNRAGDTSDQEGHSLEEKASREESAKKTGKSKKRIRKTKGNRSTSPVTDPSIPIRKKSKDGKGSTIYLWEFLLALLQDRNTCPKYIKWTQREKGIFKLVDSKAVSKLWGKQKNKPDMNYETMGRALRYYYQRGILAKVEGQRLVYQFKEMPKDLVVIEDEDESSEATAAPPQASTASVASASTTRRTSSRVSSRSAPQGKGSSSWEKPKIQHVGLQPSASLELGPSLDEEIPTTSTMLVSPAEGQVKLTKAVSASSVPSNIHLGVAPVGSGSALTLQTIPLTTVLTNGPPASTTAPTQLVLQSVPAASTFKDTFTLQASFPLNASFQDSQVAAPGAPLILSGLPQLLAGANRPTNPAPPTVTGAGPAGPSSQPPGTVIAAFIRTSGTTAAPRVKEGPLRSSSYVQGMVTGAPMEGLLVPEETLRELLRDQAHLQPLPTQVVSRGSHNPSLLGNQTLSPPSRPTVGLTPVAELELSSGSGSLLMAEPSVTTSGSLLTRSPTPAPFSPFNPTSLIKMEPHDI
In short: as §1

ELK4 = biological target: T3, ELK4 (Homo sapiens, UniProt P28324-2 1-405); conditions: protein: recombinant; tags: N-terminal GST; dsDNA, one strand shown
T3 sequence: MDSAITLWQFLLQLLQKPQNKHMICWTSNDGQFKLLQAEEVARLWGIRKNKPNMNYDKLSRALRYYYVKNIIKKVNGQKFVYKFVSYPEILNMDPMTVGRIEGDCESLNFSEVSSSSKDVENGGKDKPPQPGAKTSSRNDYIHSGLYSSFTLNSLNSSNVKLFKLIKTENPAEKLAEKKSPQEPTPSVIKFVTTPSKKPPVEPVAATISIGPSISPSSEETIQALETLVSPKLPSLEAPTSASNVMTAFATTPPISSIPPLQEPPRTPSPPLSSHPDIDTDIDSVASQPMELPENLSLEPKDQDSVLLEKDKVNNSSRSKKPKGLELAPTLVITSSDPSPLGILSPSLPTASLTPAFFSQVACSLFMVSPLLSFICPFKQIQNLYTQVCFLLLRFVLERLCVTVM
In short: as §1

ETV2 = biological target: T4, ETV2 (Homo sapiens, UniProt O00321 1-342); conditions: protein: recombinant; tags: N-terminal GST; dsDNA, one strand shown
T4 sequence: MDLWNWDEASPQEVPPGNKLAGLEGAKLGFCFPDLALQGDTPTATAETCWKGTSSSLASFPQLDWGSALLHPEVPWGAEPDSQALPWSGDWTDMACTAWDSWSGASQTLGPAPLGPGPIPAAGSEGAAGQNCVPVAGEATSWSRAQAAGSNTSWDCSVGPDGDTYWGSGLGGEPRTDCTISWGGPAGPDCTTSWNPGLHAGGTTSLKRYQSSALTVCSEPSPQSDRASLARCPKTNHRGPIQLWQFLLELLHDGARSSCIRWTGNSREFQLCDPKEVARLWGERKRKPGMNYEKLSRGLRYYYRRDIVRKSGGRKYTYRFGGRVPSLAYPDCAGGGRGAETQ
In short: as §1

ELF3 = biological target: T5, ELF3 (Homo sapiens, UniProt P78545 1-371); conditions: protein: recombinant; tags: N-terminal GST; dsDNA, one strand shown
T5 sequence: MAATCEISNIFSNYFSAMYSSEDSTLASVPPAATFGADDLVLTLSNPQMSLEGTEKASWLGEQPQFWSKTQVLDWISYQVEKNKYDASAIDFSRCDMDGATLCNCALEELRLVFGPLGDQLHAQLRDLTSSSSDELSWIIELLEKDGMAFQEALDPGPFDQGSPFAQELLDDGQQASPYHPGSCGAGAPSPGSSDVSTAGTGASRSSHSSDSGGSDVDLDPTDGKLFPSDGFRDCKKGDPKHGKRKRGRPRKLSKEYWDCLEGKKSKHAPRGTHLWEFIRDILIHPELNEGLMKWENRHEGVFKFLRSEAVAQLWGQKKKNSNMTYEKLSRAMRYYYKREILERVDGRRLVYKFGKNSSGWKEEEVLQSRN
In short: as §1

CRX = CRX (Homo sapiens, UniProt O43186 1-299); conditions: protein: recombinant; tags: N-terminal GST; dsDNA, one strand shown
Sequence of CRX (O43186 whole entry): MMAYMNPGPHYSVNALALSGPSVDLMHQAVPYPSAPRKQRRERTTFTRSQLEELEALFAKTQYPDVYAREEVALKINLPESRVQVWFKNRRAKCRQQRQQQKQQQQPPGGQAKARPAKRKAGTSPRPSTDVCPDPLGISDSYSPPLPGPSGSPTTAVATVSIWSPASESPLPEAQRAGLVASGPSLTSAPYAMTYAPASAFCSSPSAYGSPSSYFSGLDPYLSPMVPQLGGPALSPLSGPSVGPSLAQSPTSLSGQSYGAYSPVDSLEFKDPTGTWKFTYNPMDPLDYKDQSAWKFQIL
In short: as §1

ETV1 = ETV1 (Homo sapiens, UniProt P50549 1-477); conditions: protein: recombinant; tags: N-terminal GST; dsDNA, one strand shown
Sequence of ETV1 (P50549 whole entry): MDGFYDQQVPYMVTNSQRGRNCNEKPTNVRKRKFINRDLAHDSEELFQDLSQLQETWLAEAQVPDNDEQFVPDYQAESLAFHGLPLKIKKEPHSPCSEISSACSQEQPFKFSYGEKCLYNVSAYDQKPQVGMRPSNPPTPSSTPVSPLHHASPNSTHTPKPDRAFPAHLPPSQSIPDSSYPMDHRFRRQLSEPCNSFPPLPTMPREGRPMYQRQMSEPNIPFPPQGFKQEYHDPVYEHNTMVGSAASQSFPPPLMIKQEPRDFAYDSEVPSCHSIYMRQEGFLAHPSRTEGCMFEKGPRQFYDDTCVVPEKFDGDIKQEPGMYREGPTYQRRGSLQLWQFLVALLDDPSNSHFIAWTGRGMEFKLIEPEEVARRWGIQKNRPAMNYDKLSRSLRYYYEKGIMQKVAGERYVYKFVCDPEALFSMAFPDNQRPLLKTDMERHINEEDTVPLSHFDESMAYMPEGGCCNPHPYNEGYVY
In short: as §1

ERF = biological target: T6, ERF (Homo sapiens, UniProt P50548 1-548); conditions: protein: recombinant; tags: N-terminal GST; dsDNA, one strand shown
T6 sequence: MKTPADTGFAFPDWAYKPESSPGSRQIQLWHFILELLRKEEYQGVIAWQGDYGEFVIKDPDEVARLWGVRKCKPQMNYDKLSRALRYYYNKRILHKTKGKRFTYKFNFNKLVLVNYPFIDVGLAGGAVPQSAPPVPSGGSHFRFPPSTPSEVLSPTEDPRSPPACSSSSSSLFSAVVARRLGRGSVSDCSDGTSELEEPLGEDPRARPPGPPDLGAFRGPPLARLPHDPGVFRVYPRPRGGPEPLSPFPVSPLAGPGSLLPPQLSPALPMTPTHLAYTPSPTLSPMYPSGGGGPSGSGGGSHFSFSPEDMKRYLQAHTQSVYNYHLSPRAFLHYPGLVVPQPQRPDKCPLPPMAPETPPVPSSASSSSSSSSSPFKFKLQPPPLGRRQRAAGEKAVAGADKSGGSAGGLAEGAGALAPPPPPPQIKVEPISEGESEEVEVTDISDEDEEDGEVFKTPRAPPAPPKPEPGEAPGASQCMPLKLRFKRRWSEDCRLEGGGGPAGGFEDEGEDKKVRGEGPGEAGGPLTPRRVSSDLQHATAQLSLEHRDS
In short: as §1

ETV3L = biological target: T7, ETV3L (Homo sapiens, UniProt Q6ZN32 1-361); conditions: protein: recombinant; tags: N-terminal GST; dsDNA, one strand shown
T7 sequence: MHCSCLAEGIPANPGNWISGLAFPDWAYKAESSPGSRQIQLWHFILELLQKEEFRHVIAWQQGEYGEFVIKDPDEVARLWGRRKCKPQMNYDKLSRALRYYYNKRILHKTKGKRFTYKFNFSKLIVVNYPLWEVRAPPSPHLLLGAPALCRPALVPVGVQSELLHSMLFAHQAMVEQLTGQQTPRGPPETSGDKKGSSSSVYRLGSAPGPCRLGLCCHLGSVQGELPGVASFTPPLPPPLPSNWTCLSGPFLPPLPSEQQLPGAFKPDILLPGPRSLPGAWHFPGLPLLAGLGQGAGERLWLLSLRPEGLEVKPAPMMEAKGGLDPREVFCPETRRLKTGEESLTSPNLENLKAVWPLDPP
In short: as §1

ETS2 = biological target: T8, ETS2 (Homo sapiens, UniProt P15036 1-469); conditions: protein: recombinant; tags: N-terminal GST; dsDNA, one strand shown
T8 sequence: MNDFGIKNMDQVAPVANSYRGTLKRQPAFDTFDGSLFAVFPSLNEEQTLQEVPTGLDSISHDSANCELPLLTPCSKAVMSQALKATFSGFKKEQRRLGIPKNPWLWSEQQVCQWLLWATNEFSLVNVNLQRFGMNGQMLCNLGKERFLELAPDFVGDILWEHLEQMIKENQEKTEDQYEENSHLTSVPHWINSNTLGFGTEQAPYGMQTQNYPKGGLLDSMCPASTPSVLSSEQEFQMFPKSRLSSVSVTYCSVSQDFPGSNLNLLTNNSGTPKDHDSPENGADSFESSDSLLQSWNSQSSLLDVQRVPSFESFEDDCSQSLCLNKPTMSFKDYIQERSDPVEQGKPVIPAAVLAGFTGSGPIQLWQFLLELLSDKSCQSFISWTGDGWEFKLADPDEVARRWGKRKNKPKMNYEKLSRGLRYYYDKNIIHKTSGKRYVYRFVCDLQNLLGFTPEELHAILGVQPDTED
In short: as §1

SPDEF = biological target: T9, SPDEF (Homo sapiens, UniProt O95238 1-335); conditions: protein: recombinant; tags: N-terminal GST; dsDNA, one strand shown
T9 sequence: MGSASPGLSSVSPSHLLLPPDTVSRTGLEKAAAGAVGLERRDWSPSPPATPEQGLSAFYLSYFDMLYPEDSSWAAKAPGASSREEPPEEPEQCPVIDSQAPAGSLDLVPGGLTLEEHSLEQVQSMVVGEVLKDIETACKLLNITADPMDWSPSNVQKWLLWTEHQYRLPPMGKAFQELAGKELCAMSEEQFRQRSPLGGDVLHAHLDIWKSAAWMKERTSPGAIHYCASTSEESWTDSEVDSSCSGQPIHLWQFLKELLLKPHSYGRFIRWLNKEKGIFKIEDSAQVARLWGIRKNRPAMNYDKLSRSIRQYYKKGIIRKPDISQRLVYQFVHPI
In short: as §1

ETV7 = biological target: T10, ETV7 (Homo sapiens, UniProt Q9Y603 1-341); conditions: protein: recombinant; tags: N-terminal GST; dsDNA, one strand shown
T10 sequence: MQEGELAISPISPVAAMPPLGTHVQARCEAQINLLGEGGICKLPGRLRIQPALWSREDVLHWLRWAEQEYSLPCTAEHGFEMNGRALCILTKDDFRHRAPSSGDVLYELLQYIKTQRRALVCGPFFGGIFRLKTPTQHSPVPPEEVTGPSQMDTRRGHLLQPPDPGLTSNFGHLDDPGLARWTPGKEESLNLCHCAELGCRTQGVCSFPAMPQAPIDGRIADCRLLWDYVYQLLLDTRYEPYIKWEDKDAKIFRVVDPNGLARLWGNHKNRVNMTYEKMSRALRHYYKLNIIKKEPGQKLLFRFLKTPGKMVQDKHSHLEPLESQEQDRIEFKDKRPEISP
In short: as §1

ELF5 = biological target: T11, ELF5 (Homo sapiens, UniProt Q9UKW6-2 1-255); conditions: protein: recombinant; tags: N-terminal GST; dsDNA, one strand shown
T11 sequence: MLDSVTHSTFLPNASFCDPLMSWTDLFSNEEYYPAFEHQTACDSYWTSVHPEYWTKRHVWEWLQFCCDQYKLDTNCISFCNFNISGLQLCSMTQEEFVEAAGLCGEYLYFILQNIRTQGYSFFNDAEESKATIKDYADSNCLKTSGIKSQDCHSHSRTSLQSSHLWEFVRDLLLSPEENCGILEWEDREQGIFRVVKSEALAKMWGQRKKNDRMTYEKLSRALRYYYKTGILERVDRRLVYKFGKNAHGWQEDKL
In short: as §1

ETV3 = biological target: T12, ETV3 (Homo sapiens, UniProt P41162-2 1-143); conditions: protein: recombinant; tags: N-terminal GST; dsDNA, one strand shown
T12 sequence: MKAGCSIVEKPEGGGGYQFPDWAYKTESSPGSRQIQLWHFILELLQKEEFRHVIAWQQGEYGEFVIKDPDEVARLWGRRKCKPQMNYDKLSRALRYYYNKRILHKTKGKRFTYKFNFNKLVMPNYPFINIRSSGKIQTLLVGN
In short: as §1

ETV6 = ETV6 (Homo sapiens, UniProt P41212 1-452); conditions: protein: recombinant; tags: N-terminal GST; dsDNA, one strand shown
Sequence of ETV6 (P41212 whole entry): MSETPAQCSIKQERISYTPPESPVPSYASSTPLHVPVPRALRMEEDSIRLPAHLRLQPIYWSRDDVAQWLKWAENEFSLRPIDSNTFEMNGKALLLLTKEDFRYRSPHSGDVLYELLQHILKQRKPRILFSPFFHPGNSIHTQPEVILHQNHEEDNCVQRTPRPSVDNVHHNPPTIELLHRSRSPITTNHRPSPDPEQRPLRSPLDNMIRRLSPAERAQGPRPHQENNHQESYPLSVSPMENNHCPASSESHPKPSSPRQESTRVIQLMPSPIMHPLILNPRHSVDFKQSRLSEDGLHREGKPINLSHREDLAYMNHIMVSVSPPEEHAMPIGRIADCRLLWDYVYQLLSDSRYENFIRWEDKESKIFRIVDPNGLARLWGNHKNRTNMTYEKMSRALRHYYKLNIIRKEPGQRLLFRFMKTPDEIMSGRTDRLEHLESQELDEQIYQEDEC
In short: as §1

For TTTAAC, the binding signal (FEV) was 1.09 fold enrichment (6-mer frequency, TF over GST control), the binding signal (ETV5) was 1.12 fold enrichment (6-mer frequency, TF over GST control) and the binding signal (HSF1) was 1.22 fold enrichment (6-mer frequency, TF over GST control). The binding signal (SPIC) was 1.23 fold enrichment (6-mer frequency, TF over GST control), the binding signal (ELF4) was 1.14 fold enrichment (6-mer frequency, TF over GST control) and the binding signal (ELK4) was 1.13 fold enrichment (6-mer frequency, TF over GST control). For the same sequence, the binding signal (ETV2) was 1.24 fold enrichment (6-mer frequency, TF over GST control), the binding signal (ELF3) was 1.15 fold enrichment (6-mer frequency, TF over GST control) and the binding signal (CRX) was 1.74 fold enrichment (6-mer frequency, TF over GST control). The binding signal (ETV1) was 1.18 fold enrichment (6-mer frequency, TF over GST control), the binding signal (ERF) was 1.28 fold enrichment (6-mer frequency, TF over GST control) and the binding signal (ETV3L) was 1.17 fold enrichment (6-mer frequency, TF over GST control). The binding signal (ETS2) was 1.16 fold enrichment (6-mer frequency, TF over GST control), the binding signal (SPDEF) was 1.12 fold enrichment (6-mer frequency, TF over GST control) and the binding signal (ETV7) was 1.07 fold enrichment (6-mer frequency, TF over GST control). For the same sequence, the binding signal (ELF5) was 1.11 fold enrichment (6-mer frequency, TF over GST control), the binding signal (ETV3) was 1.21 fold enrichment (6-mer frequency, TF over GST control) and the binding signal (ETV6) was 1.19 fold enrichment (6-mer frequency, TF over GST control).
